Compounds with a hit are over-represented: about 2.9% of the library has one in this group of screens.
Nrf2 inh – Nrf2 qHTS screen for inhibitors. Potency, µM (top dose mostly 46 µM), for inactives: top-dose activity change, negative = inhibition, most hits filed as inhibitors. A549 ARE-Fluc reporter, luciferase luminescence, 18-24 h. actives 2.1% (n = 360,000). AID 504444, 2011; further: potency means the concentration at half of the fitted maximal effect; on the % scale 0 is the no-effect control and ±100 the full control effect; nearly all actives have a fitted effect of over 60% in size
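Quantitative HTS in A549 cells stably bearing an antioxidant response element-firefly luciferase construct. Inhibition of Nrf2-driven transcription was scored by luminescence after 18-24 h of compound exposure at 37 °C.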
Nrf2 activator – qHTS of Nrf2 Activators; actives 0.31% (n = 410,000); Potency, µM (highest dose often 46.1 µM), without a hit: at the highest dose activation, usual class: activators; AREc32 ARE-luciferase reporter (MCF7-derived line), luminescence, 24 h; AID 624171, 2012; further: potency means the concentration at half of the fitted maximal effect; % of control where 0% means no effect; nearly all actives have a fitted effect of over 65% in size
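Luciferase luminescence (Steady-Glo, 30 min at room temperature) served as the read-out of ARE activation in AREc32 cells treated with compounds for 24 hr at 37 deg C.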
A549 viability – Nrf2 qHTS screen for inhibitors: counterscreen for cytotoxicity; A549 ARE-Fluc cells, CellTiter-Fluor viability, 18-24 h; Potency, µM (doses to about 46 µM), without a hit: at the top dose activity change, negative = cytotoxicity, usual class: inhibitors; actives 0.16% (n = 390,000); AID 504648, 2011; further: potency means the concentration at half of the fitted maximal effect; on the % scale 0 is the no-effect control and ±100 the full control effect
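A549 ARE-Fluc cells in 5% FBS OPTI-MEM, 5000 cells/well, rested 2 h then exposed to compounds in concentration-response for 18-24 h at 37 °C. Viability by CellTiter-Fluor fluorescence (Ex 405/Em 525) after 30 min; luciferase luminescence (BugLite, 15 min, RT) read afterwards.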
ATXN2 expr inh – Primary qHTS for Inhibitors of ATXN expression | HEK-293 ATXN2-luciferase reporter, luminescence, 24 h | actives 0.72% (n = 360,000) | Potency, µM (highest dose often 57 µM), without a hit: at the highest dose activity change, negative = inhibition, hits mostly inhibitors; further: potency means the concentration at half of the fitted maximal effect; on the % scale 0 is the no-effect control and ±100 the full control effect; nearly all actives have a fitted effect of over 55% in size
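ATXN2-luciferase reporter cells (luciferase flanked by upstream and downstream ATXN2 gene portions) were treated 24 h at 37 °C with compounds at up to 57 uM. SteadyGlo luminescence gave expression; GF-AFC fluorescence gave viability.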
S2 tox – Viability Counterscreen for Primary qHTS for Inhibitors of ATXN expression; actives 0.49% (n = 400,000); Potency, µM (titrated, usually from 56.7 µM), most hits filed as cytotoxic; S2 cells (HEK-293 line with an ATXN2-luciferase reporter) viability, CellTiter-Fluor protease fluorescence, 24 h; further: potency means the concentration at half of the fitted maximal effect; nearly all actives have a fitted effect of over 40% in size
SKNSH spheroid – qHTS of pediatric cancer cell lines to identify multiple opportunities for drug repurposing: Orthogonal 3D viability screen for SK-N-SH cells. shares compounds with ATXN2 expr inh. SK-N-SH 3D spheroid viability, PI/Hoechst imaging, 72 h. Potency, µM (highest dose often 30.7 µM), actives largely listed as inhibitors. actives 70% (n = 65)
SJ-GBM2 3D tox – qHTS of pediatric cancer cell lines to identify multiple opportunities for drug repurposing: Orthogonal 3D viability screen for SJ-GBM2 cells | SJ-GBM2 3D spheroid viability, PI/Hoechst imaging, 72 h | shares compounds with ATXN2 expr inh | Potency, µM (doses to about 30.7 µM), actives largely listed as inhibitors | actives 80% (n = 65)
Daoy 3D tox – qHTS of pediatric cancer cell lines to identify multiple opportunities for drug repurposing: Orthogonal 3D viability screen for Daoy cells; Potency, µM (top dose mostly 30.7 µM), hits mostly inhibitors; AID 1347137, 2019; shares compounds with ATXN2 expr inh; Daoy 3D spheroid viability, PI/Hoechst imaging, 72 h; actives 50% (n = 65)
TC32 3D casp – qHTS of pediatric cancer cell lines to identify multiple opportunities for drug repurposing: Orthogonal 3D caspase screen for TC32 cells; AID 1347138, 2019; Potency, µM (doses to about 30.7 µM), hits mostly inhibitors; actives 30% (n = 65); TC32 3D spheroids, caspase-3/7 fluorescence imaging, 24 h; shares compounds with ATXN2 expr inh
TC32 spheroid – qHTS of pediatric cancer cell lines to identify multiple opportunities for drug repurposing: Orthogonal 3D viability screen for TC32 cells. shares compounds with ATXN2 expr inh. TC32 3D spheroid viability, PI/Hoechst imaging, 72 h. Potency, µM (top dose mostly 30.7 µM), usual class: inhibitors. actives 60% (n = 65)
MG63 spheroid – qHTS of pediatric cancer cell lines to identify multiple opportunities for drug repurposing: Orthogonal 3D viability screen for MG 63 (6-TG R) cells; Potency, µM (doses to about 30.7 µM), hits mostly inhibitors; AID 1347140, 2019; actives 50% (n = 65); shares compounds with ATXN2 expr inh; MG-63 (6-TG R) 3D spheroid viability, PI/Hoechst imaging, 72 h
RD spheroid – qHTS of pediatric cancer cell lines to identify multiple opportunities for drug repurposing: Orthogonal 3D viability screen for RD cells. Potency, µM (top dose mostly 30.7 µM), actives largely listed as inhibitors. actives 50% (n = 65). shares compounds with ATXN2 expr inh. RD rhabdomyosarcoma 3D spheroid viability, PI/Hoechst imaging, 72 h
* marks the source's active call; other numbers are inactive results; i = inactive; ? = inconclusive; . = no result given; ! = not active in a repeat. The call rests on the fitted dose curve; in most records, active means well fitted curve in the direction sought with a large enough effect; inconclusive means small, poorly fitted or top-dose-only effect, or another doubt; inactive means no such curve, though single readings can be large; an effect the other way counts as inactive or inconclusive.

SMILES	Nrf2 inh	Nrf2 activator	A549 viability	ATXN2 expr inh	S2 tox	SKNSH spheroid	SJ-GBM2 3D tox	Daoy 3D tox	TC32 3D casp	TC32 spheroid	MG63 spheroid	RD spheroid
Cc1ccc(Sc2ncccc2[N+](=O)[O-])cc1	1%	2%	-9%	15%	i	.	.	.	.	.	.	.
Nc1nc(Cl)nc2c1ncn2[C@@H]1O[C@H](CO)[C@@H](O)[C@@H]1F	.	.	.	1µM*	?	i	0.023µM*	?	i	5.1µM*	0.16µM*	?
N#CC1=C(N)Oc2cc(O)ccc2C1c1ccc(Br)s1 (stereo not drawn)	?	9%	-3%	-15%	.	.	.	.	.	.	.	.
CCCCNC(=O)COC(=O)CNC(=O)c1cc(Cl)cc([N+](=O)[O-])c1	2%	-1%	1%	-33%	i	.	.	.	.	.	.	.
CCc1nc(N)nc(N)c1-c1ccc(Cl)cc1	?	1%	0%	?	i	?	0.91µM*	?	i	?	?	?
Cc1ccc(NC(=O)c2ccc3c(=O)n4c(nc3c2)CCCCC4)nc1	2%	3%	-7%	3%	i	.	.	.	.	.	.	.
COc1cccc2c1C(=O)c1c(O)c3c(c(O)c1C2=O)C[C@@](O)(C(=O)CO)C[C@@H]3O[C@H]1C[C@H](N)[C@@H](O)[C@H](C)O1	3.3µM*	-4%	?	0.43µM*!	.	0.51µM*	0.91µM*	1.6µM*	1µM*	0.81µM*	5.1µM*	9.1µM*
COc1ccc(-c2cc(C)no2)cc1S(=O)(=O)N1CCOc2ccccc21	?	1%	-4%	.	i	.	.	.	.	.	.	.
C[C@H]1[C@@H](OC(=O)CCC(=O)O)O[C@@H]2O[C@@]3(C)CC[C@@H]4[C@H](C)CC[C@@H]1[C@@]24OO3	.	.	.	?	.	?	1.3µM*	i	?	?	?	0.91µM*
COc1ccc(-c2nc(N3CCOCC3)c3sc(CN(C)c4ncc(C(=O)NO)cn4)cc3n2)cn1	.	.	.	13%	.	5.1µM*	11µM*	5.1µM*	i	i	?	i

Screening results deposited in PubChem BioAssay by National Center for Advancing Translational Sciences (NCATS).
